Records with an inconclusive call do not appear. Active and inactive are the calls of the source. Rule for the calls, unless noted: active = hit-call score of the fitted dose curve at least 0.9, where 1 is the maximum; inactive = score below 0.9.

The results in this text go back to PubChem BioAssay (EPA / NIEHS).

Assay [1] is described as follows: CCTE_Harrill_HTTr_Viability_MCF7: CCTE's 6-hour Cell Viability Assessment for the High-Throughput Transcriptomics (HTTr) Platform, in MCF-7 cells cultured in DMEM + 10% fetal bovine serum, Harrill Lab (AID 2284010). The method, boiled down: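 PI exclusion, high-content imaging; 8-pt dilution series, 6 h exposure; bidirectional fit vs DMSO (neg. ctrl/baseline); gain of signal = loss of membrane integrity.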

Assay [2] is described as follows: CCTE_Harrill_HTTr_Apoptosis_MCF7: CCTE's 6-hour Apoptosis Assessment for the High-Throughput Transcriptomics (HTTr) Platform, in MCF-7 cells cultured in DMEM + 10% fetal bovine serum, Harrill Lab (AID 2284011). The method, boiled down:
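Read-out: CellEvent Caspase 3/7 Green signal by high content imaging, gain-of-signal indicating apoptosis. MCF-7 cells, DMEM + 10% FBS, eight-point dilution series, 6 h exposure. Curves fitted bidirectionally relative to DMSO negative control.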

Assay [3] in a line: CCTE_Harrill_HTTr_CellCount_MCF7: CCTE's Cell Proliferation Assessment for the High-Throughput Transcriptomics (HTTr) Platform, Harrill Lab (AID 2284012; active = hit-call score of the fitted dose curve at least 0.9, where 1 is the maximum;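 note: count of Hoechst-stained nuclei per well by high-content imaging in MCF-7 cells; cells exposed to compound for six hours; intended direction is loss of nuclei count meaning fewer cells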). The method, boiled down:
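Readout: Hoechst nuclear count by high-content imaging. MCF-7, 8-point dilution series, 6 h exposure. Bidirectional fit vs DMSO baseline.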

Assay [4] is described as follows: CCTE_Shafer_MEA_acute_spike_number: CCTE's Neural Acute Assay for Total Number of Spikes, Shafer Lab (AID 2284008). In outline:
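Rat cortical cultures, DIV 13/15, 37 C. 40 min baseline rec, cpd 0.03-40 uM, 40 min post-dose rec. Band-pass 300-5000 Hz, spike threshold 8x rms; % change in spike count per well, DMSO neg ctrl, loss-of-signal fit.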

Assay [5] can be described thus: CCTE_Shafer_MEA_acute_burst_number: CCTE's Neural Acute Assay for Single-Electrode Bursts, Shafer Lab (AID 2284013). The method, boiled down: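 Burst totals were derived with adaptive spike detection (8x rms threshold) on filtered signals from rat cortical cultures; change relative to pre-treatment baseline after 40-min compound exposure (0.03-40 uM) was fitted in the negative direction against DMSO.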

Assay [6] can be described thus: CCTE_Shafer_MEA_acute_burst_duration_mean: CCTE's Neural Acute Assay for Mean Burst Duration, Shafer Lab (AID 2284014).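 Note: hits are decreases in mean burst duration relative to DMSO controls.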 The method, boiled down: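 Acute exposure of mature rat cortical networks (DIV 13 or 15) grown on microelectrode arrays to 0.03-40 uM compound. Mean burst duration compared with the 40-min pre-dose baseline over a 40-min post-dose recording at 37 C.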

Assay [7] is described as follows: CCTE_Shafer_MEA_acute_per_burst_spike_number_mean: CCTE's Neural Acute Assay for Average Number of Spikes Per Burst, Shafer Lab (AID 2284015).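 Note: hits are decreases in mean spikes per burst versus baseline.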 In outline:
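Rat primary cortical neurons on 48-well MEAs (DIV 13 or 15) were treated with 0.03-40 uM compound at 37 C. Mean spikes per burst over 40 min were recorded before and after exposure and expressed as percent change from baseline, relative to DMSO.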

Assay [8] can be described thus: CCTE_Shafer_MEA_acute_interburst_interval_mean: CCTE's Neural Acute Assay for Mean Interburst Interval, Shafer Lab (AID 2284016).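 Note: percent change of mean interburst interval versus each well's own pre-dose baseline; curves fitted for decrease in interburst interval relative to DMSO.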 In outline:
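Rat primary cortical neurons on 48-well MEAs at DIV 13 or 15 were exposed acutely to 0.03-40 uM. Spikes detected at 8x rms noise, 37 C. Mean interburst interval from 40 min recordings expressed as percent change from 40 min pre-treatment baseline.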

Assay [9] in a line: CCTE_Shafer_MEA_acute_burst_percentage_mean: CCTE's Neural Acute Assay for Percentage of Spikes in a Burst, Shafer Lab (AID 2284017).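 Note: curve fitted for loss of signal so potency reflects decreased burst percentage.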 In outline: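 Primary rat cortical neurons on 48-well MEA plates, treated on DIV 13 or 15 at 0.03-40 uM. Spikes detected at 8x rms noise at 37C; percent change from 40-min baseline to 40-min post-dose recording, fitted versus DMSO.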
Assay [10] can be described thus: CCTE_Shafer_MEA_acute_burst_percentage_std: CCTE's Neural Acute Assay for Standard Deviation of Burst Percentage, Shafer Lab (AID 2284018).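 Note: fitted in the negative direction so actives lower burst percentage SD.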 In outline: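 Primary rat cortical neurons on 16-electrode MEA wells were recorded 40 min at baseline (DIV 13 or 15), then 40 min after compound (0.03-40 uM), at 37 C. Well value is SD across electrodes of spikes-in-bursts/total spikes; endpoint is percent change, DMSO-referenced.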

Assay [11] can be described thus: CCTE_Shafer_MEA_acute_per_network_burst_spike_number_mean: CCTE's Neural Acute Assay for Average Number of Spikes in a Network Burst, Shafer Lab (AID 2284019).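 Note: curve fitted for loss of signal so actives reduce spikes per network burst.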 In outline:
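Acute exposure of rat primary cortical networks (DIV 13/15) on MEAs; adaptive spike detection at 8x rms noise, 37 C. Percent change in spikes per network burst after 40 min with compound (0.03-40 uM), negative direction vs DMSO.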

Assay [12] can be described thus: CCTE_Shafer_MEA_acute_per_network_burst_spike_number_std: CCTE's Neural Acute Assay for Standard Deviation of Number of Spikes in a Network Burst, Shafer Lab (AID 2284020).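 Note: fitted for decrease in spike-number SD versus DMSO so actives lower it.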 The method, boiled down:
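Acute MEA exposure, rat cortical neurons, 0.03-40 uM. Per-well % change versus own baseline; DMSO as negative control.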

Assay [13] in a line: CCTE_Shafer_MEA_acute_per_network_burst_electrodes_number_mean: CCTE's Neural Acute Assay for Mean Number of Electrodes in a Network Burst, Shafer Lab (AID 2284021).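 Note: curves fitted for decreases only so hits reduce electrodes per burst.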 The method, boiled down: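 Readout: % change in mean electrodes active per network burst, post- vs pre-treatment, each well. Spikes detected at 8x rms noise after 300-5000 Hz band-pass; rat cortical cultures, DIV 13/15, compounds 0.03-40 uM, DMSO baseline.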

Assay [14] is described as follows: CCTE_Shafer_MEA_acute_network_burst_percentage: CCTE's Neural Acute Assay for Percentage of Network Bursts, Shafer Lab (AID 2284022).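 Note: curves fitted for loss so actives lower network burst percentage.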 The method, boiled down: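 Rat cortical cultures, DIV 13/15; 20 min equilibration, 40 min baseline, compound 0.03-40 uM, 40 min recording, 37 C. Spikes: 300-5000 Hz band-pass, threshold 8x rms noise. Readout: % change in network-burst spike fraction; loss direction vs DMSO.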

A short description of assay [15]: CCTE_Shafer_MEA_acute_cross_correlation_area: CCTE's Neural Acute Assay for Area of Cross Correlation, Shafer Lab (AID 2284024).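 Note: area under pooled inter-electrode spike cross-correlation near zero lag as percent change from own baseline; curves fitted for loss of cross-correlation area so actives lower synchrony.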 The method, boiled down:
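Rat cortical cultures, DIV 13/15, MEA; spikes detected at 8x rms noise (300-5000 Hz band-pass). Compound 0.03-40 uM, ≥3 wells each. Readout: % change in pooled inter-electrode cross-correlation area vs own baseline; DMSO negative control.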

Assay [16] has as its target Estrogen receptor (Homo sapiens) (UniProt P03372). The experiment in a line: CCTE_Deisenroth_AIME_96WELL_LUC_Active: CCTE's 96-well Estrogen Receptor Transactivation Assay with AIME metabolic competence (ERTA luciferase; metabolism positive), Deisenroth Lab (AID 2284023; active = hit-call score of the fitted dose curve at least 0.9, where 1 is the maximum). In outline:
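Metabolism-positive mode: induced rat hepatic S9 in alginate microspheres conditions test solutions (0.002 - 200 uM, 10 points) for 2 hours. VM7Luc4E2 ER luciferase reporter cells then exposed 24 h; positive-direction fit against 17beta-estradiol, n=4 typical.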

Chain of Estrogen receptor (Homo sapiens) (P03372 whole entry, looked up): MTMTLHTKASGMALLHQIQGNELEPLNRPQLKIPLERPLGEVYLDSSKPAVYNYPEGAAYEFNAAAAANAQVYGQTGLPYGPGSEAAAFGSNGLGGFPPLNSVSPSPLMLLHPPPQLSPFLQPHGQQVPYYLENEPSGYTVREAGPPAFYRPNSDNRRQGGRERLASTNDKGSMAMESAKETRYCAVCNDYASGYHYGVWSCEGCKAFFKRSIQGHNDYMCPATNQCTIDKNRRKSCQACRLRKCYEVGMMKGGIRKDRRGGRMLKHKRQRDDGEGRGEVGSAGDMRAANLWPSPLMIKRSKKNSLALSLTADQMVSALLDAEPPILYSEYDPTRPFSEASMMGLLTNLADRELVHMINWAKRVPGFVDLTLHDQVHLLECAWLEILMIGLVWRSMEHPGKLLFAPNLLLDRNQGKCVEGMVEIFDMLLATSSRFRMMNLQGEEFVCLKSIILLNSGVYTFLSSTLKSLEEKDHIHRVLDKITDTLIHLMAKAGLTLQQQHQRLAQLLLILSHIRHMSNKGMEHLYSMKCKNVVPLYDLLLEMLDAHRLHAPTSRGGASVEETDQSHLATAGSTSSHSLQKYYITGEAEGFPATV

For orientation: AC50 means the midpoint of the concentration-response curve, whichever way the signal moves. Take `N=C1C=CC(=C(c2ccc(N)cc2)c2ccc(N)cc2)C=C1`: the AC50 in assay [1] is 1.06 µM (active). In addition, the result in assay [2] was inactive.
As to `C=C[C@@]1(C)CC(=O)[C@]2(O)[C@@]3(C)[C@@H](O)CCC(C)(C)[C@@H]3[C@H](O)[C@H](OC(C)=O)[C@@]2(C)O1`, the outcome in assay [1], in [2] and in assay [3] was inactive.
Take `CC(=O)CC(=O)Nc1ccccc1C`: the result in assay [1] was inactive.
For the molecule `O=C(O[C@@H]1Cc2c(O)cc(O)cc2O[C@@H]1c1cc(O)c(O)c(O)c1)c1cc(O)c(O)c(O)c1`, the outcome in assay [1], in assay [2] and in assay [3] was inactive.
Regarding `Fc1ccc(Br)cc1`, the outcome in [1], in assay [2] and in assay [3] was inactive.
Take `CCCCCC(=O)OCC`: the outcome in [1] and in assay [2] was inactive.
Take `CCC(C)C(=O)OC` (configuration not stated): the result in assay [1] and in [3] was inactive.
In the case of `CC(C)=CCl`, the result in assay [1] and in assay [2] was inactive.
In the case of `c1ccc2cnccc2c1`, the result in assay [1] and in assay [3] was inactive.
Consider `CCCCCCCCCCCC(=O)N(C)CC(=O)O`, for which the result in assay [4], in assay [5], in [6] and in assay [15] was inactive. The AC50 is 2.9 µM (active) in [7]; 22.8 µM (active) in assay [8]; 20.2 µM (active) in assay [9]; 0.0576 µM (active) in [10]; 0.613 µM (active) in assay [11]; 14.6 µM (active) in assay [12]. The AC50 in assay [13] was 2.9 µM (active); in [14], 23.1 µM (active).
With `CC(=O)OCCc1ccccc1`, the result in assay [1] and in [3] was inactive.
For `Nc1ccc(C(=O)O)cc1`, the result in assay [1] and in assay [2] was inactive.
With `CC(=O)CCC1=C(C)CCCC1(C)C`, the outcome in assay [1], in assay [2] and in assay [3] was inactive.
On to `CC(=O)c1ccc(S(=O)(=O)NC(=O)NC2CCCCC2)cc1`, for which the result in [1], in assay [2] and in [3] was inactive.
In the case of `CC(C)(C)NC(=O)[C@H]1CC[C@H]2[C@@H]3CC[C@H]4NC(=O)C=C[C@]4(C)[C@H]3CC[C@]12C`, the result in assay [1], in [2] and in [3] was inactive.
As to `O=C(Oc1ccccc1)c1ccccc1O`, the result in assay [1] and in assay [3] was inactive.
Consider `CCCCCCC=O`, for which the result in assay [1], in assay [2] and in [3] was inactive.
Consider `CC(=O)c1ccccc1O`, for which the result in assay [1], in assay [2] and in assay [3] was inactive.
Consider `O=C(O)C1CCC(C(=O)O)CC1` (configuration not stated), for which the result in assay [1] and in assay [2] was inactive.
For the molecule `O=C(OCc1ccccc1)c1ccc(O)cc1`, the result in [1], in [2] and in assay [3] was inactive.
With `Cn1ccnc1`, the result in [1] was inactive.
`CCOC(=O)C1=NOC(c2ccccc2)(c2ccccc2)C1`: the result in assay [1], in assay [2] and in assay [3] was inactive.
Regarding `CC(=O)CCC=C(C)C`, the outcome in assay [1], in assay [2] and in [3] was inactive.
Turning to `CC(C)(O)Cc1ccccc1`, the result in assay [1], in assay [2] and in [3] was inactive.
As to `CC12CCC(CC1)C(C)(C)O2`, the result in [1] and in assay [2] was inactive.
With `CC(=O)OCC=C(C)C`, the outcome in [1] and in assay [3] was inactive.
As to `CCCCC(C=O)CC` (configuration not stated), the outcome in [1], in assay [2] and in [3] was inactive.
For the molecule `COc1ccc(-c2coc3cc(O)cc(O)c3c2=O)cc1`, the AC50 in assay [16] was 2.14 µM (active).
As for `Cc1cccc(C(C)(C)C)c1O`, the call in [16] was inactive.
